Laboratory results from paper PMC5540273 (PLoS ONE, 2017).

Assays:
Settings in all cases: concentration: 1 μM,replicates: in singlicate; n = 1
MEK5 = test system: T1, MEK5
T1 construct: gene MAP2K5

MEK6 = test system: T2, MEK6
T2 construct: gene MAP2K6

MELK = test system: MELK
MERTK = test system: MERTK
MINK = test system: T3, MINK
T3 construct: gene MINK1

MKK7 = test system: MKK7
MKNK1 = test system: MKNK1
MKNK2 = test system: MKNK2
MLCK = test system: T4, MLCK
T4 construct: gene MYLK3

MLK1 = test system: T5, MLK1
T5 construct: gene MAP3K9

MLK2 = test system: MLK2
MLK3 = test system: MLK3
MRCKA = test system: MRCKA
MRCKB = test system: T6, MRCKB
T6 construct: gene CDC42BPB

MST1R = test system: MST1R
MST1 = test system: T7, MST1
T7 construct: gene STK4

MST2 = test system: T8, MST2
T8 construct: gene STK3

MST3 = test system: T9, MST3
T9 construct: gene STK24

MST4 = test system: MST4
MET = test system: MET
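Further: KINOMEscan kinase panel screen.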

| Structure (SMILES) | %Inh (MEK5) [%] | %Inh (MEK6) [%] | %Inh (MELK) [%] | %Inh (MERTK) [%] | %Inh (MINK) [%] | %Inh (MKK7) [%] | %Inh (MKNK1) [%] | %Inh (MKNK2) [%] | %Inh (MLCK) [%] | %Inh (MLK1) [%] | %Inh (MLK2) [%] | %Inh (MLK3) [%] | %Inh (MRCKA) [%] | %Inh (MRCKB) [%] | %Inh (MST1R) [%] | %Inh (MST1) [%] | %Inh (MST2) [%] | %Inh (MST3) [%] | %Inh (MST4) [%] | %Inh (MET) [%] |
| --- | --- | --- | --- | --- | --- | --- | --- | --- | --- | --- | --- | --- | --- | --- | --- | --- | --- | --- | --- | --- |
| O=C(Nc1ccc(Oc2ccc3nc(NC(=O)C4CC4)cn3n2)c(F)c1)c1cccn(-c2ccccc2)c1=O | 97 | 0 | 18 | 96 | 0 | 0 | 20 | 92.5 | 0 | 19 | 32 | 10 | 0 | 0 | 39 | 0 | 0 | 0 | 0 | – |
| COC(=O)Nc1nc2cc(Oc3ccc(NC(=O)Nc4cc(C(F)(F)F)ccc4Cl)cc3)ccc2[nH]1.Cl [GW697465] | 78 | 0 | 0 | 96.3 | 0 | 0 | 51 | 92.8 | 0 | 1 | 0 | 8 | 5 | 0 | 41 | 0 | 0 | 0 | 0 | 84 |
| C[C@@H](Oc1cc(-n2cnc3ccc(-c4ccncc4)cc32)sc1C(N)=O)c1ccccc1Cl [GSK483724] | 78 | 0 | 0 | 35 | 23 | 56 | 0 | 7 | 32 | 0 | 23 | 31 | 0 | 10 | 44 | 24 | 21 | 0 | 0 | 9 |
| C[C@@H]1CCN(C(=O)N2CCCC2)C[C@@H]1N(C)c1ncnc2[nH]ccc12 | 38 | 20 | 13 | 0 | 30 | 0 | 0 | 58 | 0 | 97.4 | 33 | 67 | 0 | 0 | 8 | 100 | 23 | 25 | 0 | 0 |
| Cc1ccn2nc(-c3ccc(F)cc3)c(-c3ccncc3)c2c1.Cl [GW457859] | 7 | 2 | 7 | 24 | 67 | 0 | 6 | 0 | 2 | 0 | 0 | 0 | 24 | 3 | 36 | 0 | 0 | 14 | 0 | 0 |
| CSc1nccc(-c2c(-c3ccc(F)cc3)ncn2CCCN2CCOCC2)n1.Cl [SB-217146] | 36 | 15 | 0 | 5 | 26 | 0 | 0 | 0 | 0 | 0 | 28 | 0 | 0 | 0 | 0 | 0 | 0 | 6 | 0 | 0 |
| CN1CCN(CCCNc2nccc(-c3c(-c4ccc(F)cc4)nn4cc(C(N)=O)ccc34)n2)CC1 [GW622475] | 42 | 0 | 91.9 | 49 | 71 | 0 | 10 | 0 | 0 | 0 | 16 | 12 | 11 | 0 | 36 | 28 | 15 | 33 | 0 | 32 |
| O=c1[nH]cc(-c2ccc(O)cc2)c2sc(-c3ccncc3)cc12 [GSK1033723] | 37 | 0 | 0 | 0 | 0 | 0 | 12 | 26 | 40 | 0 | 0 | 3 | 22 | 14 | 44 | 1 | 7 | 6 | 0 | 0 |
| CCn1c(-c2nonc2N)nc2cncc(Br)c21 [SB-738004] | 74 | 10 | 35 | 0 | 29 | 22 | 10 | 81 | 28 | 0 | 0 | 12 | 11 | 0 | 19 | 0 | 6 | 19 | 0 | 0 |
| Cn1ccc2ncnc(Oc3ccc(NC(=O)Nc4ccnc(C(F)(F)F)c4)c(Cl)c3)c21 | 9 | 0 | 0 | 23 | 0 | 0 | 0 | 0 | 0 | 8 | 0 | 0 | 0 | 0 | 32 | 83 | 0 | 9 | 0 | 2 |
| CCCC(=O)Nc1n[nH]c2ncccc12 [SB-601436] | 0 | 0 | 0 | 5 | 0 | 0 | 0 | 11 | 0 | 0 | 0 | 1 | 0 | 0 | 12 | 0 | 0 | 0 | 0 | 0 |
| CN(c1ccc2c(c1)nc(NCc1ccc(F)cc1)n2C)c1ccnc(Nc2ccc(CS(C)(=O)=O)cc2)n1.Cl [GW813244] | 97.9 | 11 | 13 | 77 | 9 | 4 | 0 | 0 | 0 | 24 | 44 | 0 | 6 | 0 | 0 | 16 | 0 | 1 | 3 | 45 |
| Cc1ccc(C(=O)Nc2ccc(Oc3ccc4nc(NC(=O)C5CC5)cn4c3)c(F)c2)c(=O)n1-c1ccccc1 | 98.9 | 0 | 37 | 99.2 | 0 | 0 | 88 | 94.2 | 0 | 80 | 92.4 | 13 | 0 | 0 | 100 | 47 | 100 | 5 | 0 | – |
| CCN1CCN(CCCC(=O)Nc2n[nH]c3nc(-c4ccc(O)cc4)c(Br)cc23)CC1 [SB-731579] | 42 | 0 | 0 | 2 | 0 | 0 | 46 | 46 | 39 | 0 | 0 | 0 | 0 | 0 | 17 | 2 | 57 | 0 | 60 | 0 |
| Cc1ccc(Nc2ccnc(Nc3ccc4c(c3)CS(=O)(=O)C4)n2)cc1O.Cl [GW579362] | 99.8 | 46 | 0 | 99.5 | 64 | 0 | 43 | 94.5 | 0 | 94.2 | 100 | 89 | 9 | 0 | 81 | 19 | 60 | 29 | 25 | 80 |
| CS(=O)c1ccc(-c2coc3ccc(-c4n[nH]c(=O)o4)cc23)cc1 (centres unmarked) | 17 | 0 | 0 | 0 | 7 | 1 | 9 | 11 | 32 | 9 | 6 | 0 | 4 | 0 | 0 | 0 | 0 | 24 | 5 | 22 |
| COc1cc2nccc(Nc3ccc(Oc4ccccc4)cc3)c2cc1OC.Cl [GI261656] | 99.9 | 0 | 3 | 12 | 0 | 0 | 0 | 27 | 0 | 0 | 0 | 15 | 0 | 0 | 30 | 0 | 0 | 0 | 0 | 0 |
